Results on 34 compounds are retold here after PubChem BioAssay (NCATS).

Experiment [1] in a line: qHTS to identify inhibitors of the type 1 interferon - major histocompatibility complex class I in skeletal muscle: primary screen against the NCATS Mechanism Interrogation Plate v5.0 (MIPE) Libary (AID 1347411). Note: nearly all actives have a fitted effect of over 65% in size. Note: potency is the fitted concentration of half-maximal effect. In short, it runs like this: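 Luminescence from HiBiT-tagged endogenous HLA-B*08:01 served as the MHC class I read-out. CRISPR-engineered C25cl48 human myoblasts received 4.0 ng/ml IFN-beta plus compound for 24 hrs, with an 11-point, 1:3 series topping at 46 uM final.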

The target of experiment [2] is Calcium and integrin-binding protein 1 (Homo sapiens) (UniProt Q99828). Nature of the experiment: Primary qHTS for Identification of Calcium Integrin Binding Protein 1 (CIB1) Competitor (AID 1508620). Note: top concentration of the series differs between compounds. In short, it runs like this: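 Fluorescence polarization competition: GST-tagged CIB1 (1 uM final) preincubated with compound 15 min at room temperature, then FITC-labelled alphaIIb peptide (100 nM final) added. After 15 min at room temperature, polarization read at Ex 480/Em 540.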
For orientation: In qHTS, concentration-response curves come from the screen itself.

Records with an inconclusive call do not appear. Entries that show only a call come without a potency. Active and inactive are the calls of the source. Calls come from the whole dose curve; as a rule, active = well fitted curve in the direction sought with a large enough effect; inconclusive = small, poorly fitted or top-dose-only effect, or another doubt; inactive = no such curve, though single readings can be large; an effect the other way counts as inactive or inconclusive.

Calcium and integrin-binding protein 1 (Homo sapiens), sequence (Q99828 whole entry, looked up): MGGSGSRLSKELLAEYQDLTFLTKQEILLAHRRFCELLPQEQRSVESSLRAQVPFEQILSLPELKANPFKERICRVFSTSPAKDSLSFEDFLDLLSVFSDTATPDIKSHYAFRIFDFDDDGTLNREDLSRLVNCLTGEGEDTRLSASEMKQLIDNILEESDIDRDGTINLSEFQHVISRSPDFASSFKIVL

`C[C@@H]1CN(CC(=O)N2CC(C)(C)c3ncc(Cc4ccc(F)cc4)cc32)[C@@H](CN2CCOC[C@H]2C)CN1`: the Potency entry in experiment [1] and in experiment [2] was “inactive” in each case.

Regarding `C=CCNC1=C2C[C@@H](C)C[C@H](OC)[C@H](O)[C@@H](C)/C=C(\C)[C@H](OC(N)=O)[C@@H](OC)/C=C\C=C(/C)C(=O)NC(=CC1=O)C2=O`, in experiment [1], the Potency was 0.829 µM (active).

Turning to `N#Cc1ccnc(Nc2cc(C3CCN(C4COC4)CC3)cc(N3CCC(F)(F)C3)n2)c1`, the Potency in experiment [1] was 2.34 µM (active). The Potency result in experiment [2] was “inactive”.

Regarding `O=C(N[C@H]1CCC[C@H](CO)C1)C1CCN(c2nc3cc(Cl)c(-c4ccc(Cl)cc4)cc3o2)CC1`, the Potency entry in experiment [1] and in experiment [2] was “inactive” throughout.

As for `CC(C)NC(=O)COc1cccc(-c2nc(Nc3ccc4[nH]ncc4c3)c3ccccc3n2)c1`, the Potency result in experiment [1] and in experiment [2] was “inactive” throughout.

In the case of `Cc1nnc(C[C@@H]2C=C(c3ccc(Cl)cc3)c3ccccc3-n3c(C)nnc32)o1`, the Potency entry in experiment [1] and in experiment [2] was “inactive” each time.

Turning to `CN1CCN(C2CCN(C(=O)Nc3cc(Oc4ccc(NC(=O)C5(C(=O)Nc6ccc(F)cc6)CC5)c(F)c4)ccn3)CC2)CC1`, the Potency in experiment [1] was 20.8 µM (active). Besides, the Potency entry in experiment [2] is “inactive”.

Regarding `CCC(C)c1ccc(NC(=O)Cn2cnc3c2c(=O)n(C)c(=O)n3C)cc1` (stereo not given), the Potency entry in experiment [2] is “inactive”.

For the compound `CCCCCCCCn1cc(CN(CC)CC)c2cc(-c3cnc(N)nc3)ccc21`, the Potency entry in experiment [2] is “inactive”.

Regarding `c1cc(-c2cnn3cc(-c4ccc(N5CCNCC5)cc4)cnc23)c2cccnc2c1`, the Potency result in experiment [2] was “inactive”.

Consider `C=C[C@@]12COC(=O)C(=C)[C@@H]1[C@@H](O)[C@H](C(=C)C(=O)OC)[C@@H](O)C2`, for which, in experiment [2], the Potency entry was “inactive”.

For `COc1ccc2c(NC(=O)Nc3cccc(C(F)(F)F)n3)ccnc2c1`, the Potency entry in experiment [2] is “inactive”.

As for `Cc1c(C(=O)NCc2cccnc2)nn(-c2ccc(Cl)cc2Cl)c1-c1ccc(Cl)cc1`, the Potency entry in experiment [2] was “inactive”.

For `O=C(NCC1(N2CCN(c3ccccc3)CC2)CCOCC1)c1cccnc1Sc1ccccc1`, the Potency result in experiment [2] is “inactive”.

For the compound `C/C=C(\C)C(=O)OC1C[C@@]2(COC(C)=O)O[C@H]2/C=C\[C@@]2(C)O[C@@H]2[C@H]2OC(=O)C(COC(C)=O)=C12` (stereo not given in full), in experiment [2], the Potency entry was “inactive”.

Take `O[C@@](Cc1ncc(CC2(C(F)(F)F)CC2)[nH]1)(c1ccc(-n2cccn2)cc1)C(F)(F)F`: the Potency entry in experiment [2] is “inactive”.

Take `COc1cc2c(cc1OC(C)C)[C@H](c1ccc(Cl)cc1)N(c1ccc(N(C)CC3CCC(N4CCN(C)C(=O)C4)CC3)cc1)C(=O)C2` (stereo not given in full): in experiment [2], the Potency result was “inactive”.

For the compound `CCn1c(=O)n([C@H]2CCCN(c3nccc(-c4cc5ccccc5o4)n3)C2)c2ccccc21`, in experiment [2], the Potency result is “inactive”.

With `O=c1cc(OCc2ccc(F)cc2)ccn1-c1ccc(OCCN2CCCC2)cc1`, the Potency result in experiment [2] was “inactive”.

With `Clc1ncoc1-c1c[nH]c2ccccc12`, the Potency entry in experiment [2] is “inactive”.

Turning to `CC(=O)OC[C@]12[C@H](OC(C)=O)C(=O)[C@@H]3[C@@H](O)[C@@]14O[C@@]3(C)COC(=O)c1cccnc1[C@@H](C)[C@H](C)C(=O)O[C@@H]([C@H](O)[C@@H]2OC(C)=O)[C@]4(C)O`, in experiment [2], the Potency entry is “inactive”.

On to `CCC(CC)(NC(=O)C(C)C)C(=O)N[C@@H](CCCN=C(N)N)C(=O)NC1(C(=O)NC(c2ccc(F)cc2)c2ccc(F)cc2)CCCC1`, for which, in experiment [2], the Potency entry was “inactive”.

Take `Cc1c(C(=O)Nc2ccc(N3CCC(N4CCOCC4)CC3)c(C#N)c2)cnn1-c1ccc(Cl)cc1`: the Potency result in experiment [2] was “inactive”.

Regarding `Cc1cc(F)ccc1[C@H]1C[C@@H](N2CCN3C(=O)CC[C@H]3C2)CCN1C(=O)N(C)[C@H](C)c1cc(C(F)(F)F)cc(C(F)(F)F)c1`, the Potency result in experiment [2] is “inactive”.

For the compound `Cn1c(SCC(=O)N2CCC[C@H]2C(=O)Nc2ccccc2-c2ccccc2)nc2ccccc21`, the Potency entry in experiment [2] was “inactive”.

`CCCNCCc1ccc(NS(=O)(=O)c2ccc(OC(F)(F)F)cc2)cc1`: the Potency result in experiment [2] is “inactive”.

For `CC(C)CCNC(=O)[C@H](CC(C)C)NC(=O)[C@H]1O[C@@H]1C(=O)O`, the Potency entry in experiment [2] is “inactive”.

Consider `COC(=O)c1sccc1S(=O)(=O)Nc1ccc(Nc2ccccc2)cc1OC`, for which the Potency entry in experiment [2] is “inactive”.

In the case of `Cc1ccc(S(=O)(=O)N2CCC[C@H]2c2ccc(F)cc2)cc1`, the Potency result in experiment [2] is “inactive”.

In the case of `C/C=C(\C)C(=O)O[C@H]1C[C@](C)(O)[C@H]2CC=C(C)[C@H]2[C@@H]2OC(=O)[C@H](C)[C@H]21`, in experiment [2], the Potency entry is “inactive”.

As for `O=C(N[C@H](Cc1cscn1)C(=O)N[C@@H](CC1CCCCC1)[C@@H](O)[C@@H](O)C1CC1)c1nc2ccccc2[nH]1`, the Potency result in experiment [2] is “inactive”.

Regarding `C=C[C@H](/C=C\c1ccc(O)cc1)c1ccc(O)cc1`, the Potency entry in experiment [2] is “inactive”.

Turning to `COC(=O)CC[C@@H](C)C1CCC2C3CCC4C[C@H](OC(C)=O)CCC4(C)C3C[C@H](O)C21C` (stereo not given in full), in experiment [2], the Potency result is “inactive”.

Turning to `C=C1C(=O)O[C@H]2C[C@@H](C)[C@@H]3CCC(=O)[C@@]3(C)C[C@H]12`, the Potency result in experiment [2] was “inactive”.
